Reference: the OligoGym collection

Target: IFT52
Assay: pooled miR-30 sensor sort-seq; sequence = guide strand
Details: shRNA

**Q.** For TAATCCACAGTTTTACTCCATT, which sensor-assay potency score (higher = more potent) is on record?
**A.** -1.37

**Q.** With TTCATGTTTCACATTTAGCTGC as the sequence, how does the sensor-assay potency score (higher = more potent) read?
**A.** -0.162

**Q.** How did the sensor-assay potency score (higher = more potent) turn out when ATATTGATCACTGAACATGTGA was run?
**A.** -0.0473

Target: IGFBP3
Assay: as above
Details: shRNA

**Q.** For TTTCTTATAAAATCCCTTCTTG, which sensor-assay potency score (higher = more potent) is on record?
**A.** -0.488

**Q.** For TTTCTTGATGATGATTATCTTT, which sensor-assay potency score (higher = more potent) is on record?
**A.** -1

**Q.** Which sensor-assay potency score (higher = more potent) does the source give for TTCTTGATGATGATTATCTTTG here?
**A.** -1.16

**Q.** How did the sensor-assay potency score (higher = more potent) turn out when TCGTAGTCAACTTTGTAGCGCT was run?
**A.** -0.259

**Q.** For TACTTATCCACACACCAGCAGA, which sensor-assay potency score (higher = more potent) is on record?
**A.** -1.2

**Q.** How did the sensor-assay potency score (higher = more potent) turn out when TTTAGCATGCCCTTTCTTGATG was run?
**A.** -1.17

**Q.** How did the sensor-assay potency score (higher = more potent) turn out when TAGCATTTCCTGGAGCTGGCGG was run?
**A.** -0.626

**Q.** TTGATGATGATTATCTTTGAAT was tested. Which sensor-assay potency score (higher = more potent) did it give?
**A.** -0.974

**Q.** Which sensor-assay potency score (higher = more potent) does the source give for TATCTGTGCTCTGAGACTCGTA here?
**A.** -0.405

**Q.** TATCTTTGAATGGAGGGGGTGG was tested. Which sensor-assay potency score (higher = more potent) did it give?
**A.** -0.842

**Q.** How did the sensor-assay potency score (higher = more potent) turn out when ATCTGTGCTCTGAGACTCGTAG was run?
**A.** -0.551

**Q.** For TAGTCAACTTTGTAGCGCTGGC, which sensor-assay potency score (higher = more potent) is on record?
**A.** -0.23
